Most compounds without a hit are left out; they make up all but 19% or so of the library.
IL1B secr inh: blocks inflammasome-driven IL-1 beta release; THP-1 LPS/ATP IL-1B secretion, AlphaLISA, 16 h; active compounds read low; activity change, % at 57.5 µM; 4.7% of 360,000 active; in the data active = activity change below about -50%; inconclusive = mostly about -30% to -49%
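THP-1 cells pretreated 1 hr with compounds (up to 57.5 uM final), then stimulated with LPS (250 ng/mL final) plus ATP (1.25 mM final); secreted IL-1B measured by AlphaLISA after 16 hr, decreased signal indicating inhibition.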
TDP1 cell noCPT: qHTS for Inhibitors of human tyrosyl-DNA phosphodiesterase 1 (TDP1): qHTS in cells in absence of CPT; DT40 Tdp1-/- hTDP1 cells, no CPT, ATP luminescence, 48 h; Potency, µM (top dose mostly 46.2 µM), for inactives: at the top dose activity change, negative = growth inhibition, hits mostly inhibitors; 15% of 420,000 active; AID 686978, 2013; note: potency is the fitted concentration of half-maximal effect; nearly all actives have a fitted effect of over 55% in size
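Cells were dispensed at 400 per well, compounds added by pin tool, plates incubated ≥48 hr at 37 °C, then CellTiter-Glo added for 30 min at room temperature before luminescence reading. Line: DT40 Tdp1-/- complemented with hTDP1; camptothecin omitted.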
ELG1 DNA repair: ELG1-dependent DNA repair inhibition | HEK293T ELG1-luciferase reporter, luminescence, 16 h; DNA damage induced by 5-fluorouridine | Potency, µM (top dose mostly 46.1 µM), for inactives: at the highest dose activity change, negative = inhibition, usual class: inhibitors | AID 504467 | 2.3% of 330,000 active; note: potency is the fitted concentration of half-maximal effect; nearly all actives have a fitted effect of over 55% in size
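Cells (2,000 per well) received 5-fluorouridine plus test compound or DMSO and were incubated 16 hr at 37 °C, 5% CO2. Luciferase activity was read by luminescence 30 min after ONE-Glo addition; signal suppression marked inhibition of damage-induced ELG1 function.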
HT1080 IDH1KD tx: HT-1080 IDH1 knockdown cell toxicity (counter line) | HT-1080 IDH1 knockdown viability, ATP luminescence, 48 h | Potency, µM (series often up to 46.1 µM), inactives show at the highest dose activity, negative = toxicity, usual class: cytotoxic | 2% of 360,000 active;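 note: potency is the fitted concentration of half-maximal effect; 0% = DMSO wells and -100% = cell-free medium wells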
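Viability of IDH1-knockdown HT-1080 fibrosarcoma cells was assessed by CellTiter-Glo after 48 h at 37 °C with titrated compound; concentration-effect curves were classified by fit quality and response size.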
HT1080-NT tox: kills 2HG-producing HT-1080-NT fibrosarcoma cells; HT-1080-NT fibrosarcoma viability, CellTiter-Glo ATP luminescence, 48 h; Potency, µM (doses to about 46.1 µM), for inactives: top-dose activity, negative = less viability, usual class: cytotoxic; 1.6% of 360,000 active;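 note: NT is the 2HG producing partner of a matched IDH1 knockdown line; potency is the fitted concentration of half-maximal effect; 0% = DMSO-treated cells and -100% = media-only wells without cells; nearly all actives have a fitted effect of over 55% in size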
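HT-1080-NT fibrosarcoma cells (2HG-overproducing), 750 cells/well in RPMI with 5% FBS, dosed after 2 h and incubated 48 h at 37C. CellTiter-Glo luminescence normalized to DMSO and no-cell wells; concentration-response curves fitted and classed.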
TDP1 cell CPT: growth inhibition of DT40 Tdp1-/-;hTDP1 cells with camptothecin (screen for TDP1 inhibitors); Potency, µM (highest dose often 46.2 µM), for the others: at the top dose activity change, negative = growth inhibition, most hits filed as inhibitors; chicken DT40 Tdp1-/-;hTDP1 cells + 20 nM CPT, ATP luminescence, 48 h; 12% of 420,000 active; AID 686979; note: potency is the fitted concentration of half-maximal effect; nearly all actives have a fitted effect of over 55% in size
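Chicken DT40 Tdp1-/- cells complemented with human TDP1, 400 cells/well, exposed to compounds plus 20 nM camptothecin for at least 48 h at 37 C; viability read as ATP content by CellTiter-Glo luminescence.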
* marks the source's active call; other numbers are inactive results; ? = inconclusive; / = not tested or not shown. Unless noted, calls come from the whole dose curve; as a rule, active = well fitted curve in the direction sought with a large enough effect; inconclusive = small, poorly fitted or top-dose-only effect, or another doubt; inactive = no such curve, though single readings can be large; an effect the other way counts as inactive or inconclusive. Unless noted, % is set by controls: 0 for no effect and ±100 for the full control effect.

SMILES	IL1B secr inh	TDP1 cell noCPT	ELG1 DNA repair	HT1080 IDH1KD tx	HT1080-NT tox	TDP1 cell CPT
CCN1CCN(C2=C(NS(=O)(=O)c3ccc(NC(C)=O)cc3)C(=O)c3ccccc3C2=O)CC1	43	21µM*	-20%	-17%	-11%	16µM*
CN1CCN(C(=O)c2cc3nc(-c4ccco4)cc(C(F)(F)F)n3n2)CC1	0	-26%	4%	-4%	1%	9%
Cc1noc(C)c1S(=O)(=O)N1CCCN(C(=O)/C=C/c2ccccc2F)CC1	-5	?	3%	0%	6%	-14%
C[C@H]1CN=C(N(C)C)N1CCCCc1ccccc1	12	15µM*	1%	-11%	-6%	?
CCc1ccc(-c2nn(CC(=O)NCc3ccccc3)c3c2cnc2ccc(F)cc23)cc1	/	-27%	/	/	/	-15%
O=C(NC1CCCCC1)c1cc2nc(-c3ccco3)cc(C(F)(F)F)n2n1	-6	18µM*	3%	2%	-1%	21µM*
COc1ccc(CN(C)C[C@H]2OCCCC[C@@H](C)Oc3ccc(NS(C)(=O)=O)cc3C(=O)N([C@H](C)CO)C[C@@H]2C)cc1	0	-2%	/	2%	7%	-2%
CN(C)c1ccc(CNC(=O)c2ccccc2NC(=O)c2nsc3ccccc23)cc1	/	13µM*	/	/	/	16µM*
Fc1cccc(CN2CCc3nc(Nc4ccc5c(c4)OCCO5)ncc3C2)c1F	/	26µM*	/	/	/	?
Cc1cc(C(=O)NNC(=O)[C@H](C)NC(=O)c2ccc(Br)cc2)c(C)o1	0	2%	-24%	-4%	-4%	-16%
CC(C)C[C@H]1CN=C(Nc2ccccc2)N1CCCCc1ccccc1	-11	?	-24%	-7%	-18%	26µM*
COc1ccc(/C(O)=C2/C(=O)C(=O)N(CCCN3CCOCC3)C2c2ccc(N(C)C)cc2)cc1 (stereo not drawn)	8	?	-23%	2%	-1%	6%
COc1ccc(-c2cc(C(=O)Nc3cc(C(F)(F)F)ccc3Cl)no2)cc1	/	0%	/	/	/	5%
COc1ccc(OCc2nnc(SCC(=O)Nc3cccc(C(C)=O)c3)o2)cc1	0	18%	2%	-2%	-1%	-7%
N#Cc1cccc(-c2nc(Nc3ccncc3)c3ccccc3n2)c1	/	2.9µM*	/	/	/	2.6µM*
C[N+](C)(C)CCC(=O)N1C/C(=C/c2ccccc2)C(=O)/C(=C\c2ccccc2)C1	-98*	0.92µM*	/	4.1µM*	?	0.65µM*
O=C(CNC(=S)N(Cc1ccc(F)cc1)C1CCCCC1)NCC1CCCO1 (stereo not drawn)	-1	11%	9%	22%	5%	10%
COc1ccccc1C#CC1=CC(=O)C[C@H](c2ccc(F)cc2)C1	-58*	16µM*	/	-23%	?	15µM*
CCCn1c(NCc2cccc(OC)c2O)nc2ccccc21	-27	?	?	-13%	-16%	-23%
COCCNC(=O)c1cccc(-n2c(C)nc3cccnc32)c1	/	-13%	/	/	/	-3%
CN(C)Cc1ccccc1-c1nc(N(C)Cc2ccco2)c2ccccc2n1	/	8.2µM*	/	/	/	18µM*
Cc1ccc(NP(=O)(c2ccc(N(C)C)cc2NC(=O)c2cccs2)N2CCOCC2)cc1 (stereo not drawn)	-28	?	?	-13%	-11%	-25%

Screening results (PubChem BioAssay)
